Our source for the inhibition values is PubChem BioAssay AID1445 (SRMLSC, 2008).

A word on the inhibition: it is the change of the read-out against control, counted positive when it falls.

About 910 (0.41%) of roughly 220,000 compounds were called active.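 The calls were made as follows: active = primary inhibition above the hit cutoff, then over 50% inhibition at one or more dose response concentrations (cut at about 23% in these data, passing the limit was not always enough); inconclusive = conflicting primary data, or primary hits not chosen for dose response; inactive = low primary inhibition, or under 50% at every dose.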 This excerpt belongs to a sample that is enriched for actives. Potency and affinity values are given separately.

Aminopeptidase N (Plasmodium falciparum (isolate 3D7)), sequence (O96935 whole entry, looked up): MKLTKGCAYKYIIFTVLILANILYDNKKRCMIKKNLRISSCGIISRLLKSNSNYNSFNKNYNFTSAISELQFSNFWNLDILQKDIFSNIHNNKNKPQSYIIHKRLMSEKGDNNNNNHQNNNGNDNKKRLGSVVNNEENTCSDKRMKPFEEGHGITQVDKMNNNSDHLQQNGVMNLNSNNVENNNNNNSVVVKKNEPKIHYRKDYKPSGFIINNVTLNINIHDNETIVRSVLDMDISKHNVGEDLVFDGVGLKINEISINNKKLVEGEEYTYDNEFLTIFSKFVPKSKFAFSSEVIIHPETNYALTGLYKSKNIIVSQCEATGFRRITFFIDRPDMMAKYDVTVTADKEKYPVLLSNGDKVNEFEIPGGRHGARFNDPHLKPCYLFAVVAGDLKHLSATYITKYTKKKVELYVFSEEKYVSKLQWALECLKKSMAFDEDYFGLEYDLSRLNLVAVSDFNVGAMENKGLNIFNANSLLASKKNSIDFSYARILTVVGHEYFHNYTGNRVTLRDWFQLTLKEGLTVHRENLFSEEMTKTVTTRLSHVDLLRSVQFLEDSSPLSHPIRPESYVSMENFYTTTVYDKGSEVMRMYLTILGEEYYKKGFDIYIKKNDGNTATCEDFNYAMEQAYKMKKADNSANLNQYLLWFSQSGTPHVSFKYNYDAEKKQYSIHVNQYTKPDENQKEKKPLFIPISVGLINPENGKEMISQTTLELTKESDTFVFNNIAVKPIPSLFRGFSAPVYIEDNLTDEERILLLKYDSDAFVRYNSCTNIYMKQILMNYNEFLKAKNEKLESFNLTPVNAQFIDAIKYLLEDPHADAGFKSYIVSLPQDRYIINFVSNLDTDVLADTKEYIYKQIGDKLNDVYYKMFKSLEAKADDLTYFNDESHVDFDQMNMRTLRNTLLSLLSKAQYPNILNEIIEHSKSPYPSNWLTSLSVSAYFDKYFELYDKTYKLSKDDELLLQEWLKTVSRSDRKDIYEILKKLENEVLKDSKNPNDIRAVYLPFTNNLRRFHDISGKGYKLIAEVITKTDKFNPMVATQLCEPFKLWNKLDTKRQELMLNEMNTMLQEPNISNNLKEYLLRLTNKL

This assay has as its target Aminopeptidase N (Plasmodium falciparum (isolate 3D7)) (UniProt O96935). Put plainly: P. falciparum M1AAP inhibitors, biochemical, fluorogenic H-Leu-NHMec substrate, 1536-well (AID 1445).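 Also: plate controls were DMSO full reaction for no effect and no enzyme background for full effect.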 The following applies: recombinant M1AAP, H-Leu-NHMec fluorogenic kinetic assay; at 30 µM, active compounds read high unless noted.
With `COc1ccc(NC(=O)c2ccc3c(SCC(=O)O)c4c(nc3c2)CCCC4)cc1Cl`, the inhibition was 6.4% (inactive). The result for `Cc1ccc(N=Nc2c(C)[nH]n(-c3ccccc3)c2=O)c(C)c1` reads 3.7% (inactive); that for `O=C(OCn1nnc2ccccc2c1=O)c1cc(-c2ccccc2Cl)nc2ccccc12`, 12.3% (inactive); that for `O=C(CSc1nc2c(c(=O)n1-c1ccc(F)cc1)SCC2)NCC1CCCO1` (stereo unspecified), 15.6% (inactive). Take `Cc1ccc(N2C(=O)c3ccc(C(=O)O)cc3C2=O)c(C)c1`: the inhibition is -3.18% (inactive). Turning to `C/C(=N\NC(=O)COc1cccc(Cl)c1)c1ccc2c(c1)OCCO2`, the inhibition is 3.02% (inactive). In the case of `Cc1ccc2nc(N=C(N)N)nc(C)c2c1`, the inhibition is 10.4% (inactive). For the molecule `Cc1ccc(-c2cc(N)n(Cc3ccc(Cl)cc3)n2)cc1`, the inhibition was 12.9% (inactive). `COc1cc(OC)cc(C(=O)NC(=S)NCc2ccco2)c1`: the inhibition was 5.49% (inactive). For `CC1=CC(c2ccccc2)n2nc(NS(=O)(=O)c3ccc(C)cc3)nc2N1` (stereo unspecified), the inhibition was 9.04% (inactive). For `Cc1cc(C)nc(N2CCC(C(=O)NCCc3ccc(F)cc3)CC2)n1`, the inhibition was 3.16% (inactive).

Regarding `COc1cccc(C(C(=O)NC2CCCC2)N(C(=O)c2ccco2)C2CC2)c1OC` (stereo unspecified), the inhibition was 11% (inactive). The figure for `CC1CCCC(C)N1NC(=O)c1cccc(S(=O)(=O)N2CCc3ccccc32)c1` (stereo unspecified) is 1.3% (inactive).

In the case of `CC(C)CNc1nc(S(=O)(=O)c2ccccc2)c(Cl)s1`, the inhibition was -9.9% (inactive). Take `COc1cccc(OC)c1C(=O)Nn1c(-c2cccs2)nc2ccccc2c1=O`: the inhibition was 1.67% (inactive). The figure for `CCN(CC)S(=O)(=O)c1ccc2c(c1)nc(CCC(=O)OCC(=O)Nc1cc(Cl)cc(Cl)c1)n2C` is 0.35% (inactive); for `O=c1oc(-c2ccccc2NS(=O)(=O)c2ccccc2)nc2ccccc12` it is 9.41% (inactive); for `O=C1C(C2=NC(c3ccccn3)C3C(=O)N(c4ccccc4)C(=O)C23)=C(O)c2ccccc21` (stereo unspecified) it is 3.12% (inactive). Consider `CC1CCCCC1NC(=O)CSc1nnnn1-c1ccccc1` (stereo unspecified), for which the inhibition was 2.02% (inactive). In the case of `Cc1cc(C)n2nc(N)c(N=Nc3ccc4c(c3)OCO4)c2n1`, the inhibition was -0.91% (inactive). Turning to `Cc1ccc(S(=O)(=O)N(C)C)cc1NC(=O)Nc1ccccc1`, the inhibition was 3.2% (inactive). The figure for `COCc1nnc(NC(=O)c2sc3ccccc3c2Cl)s1` is 17.9% (inactive); for `O=C1N/C(=N/O)S/C1=C/c1cccc([N+](=O)[O-])c1` it is 13.8% (inactive). Turning to `CC(/C=C1\SC(=S)N(NC(=O)c2ccc(C)cc2)C1=O)=C\c1ccccc1`, the inhibition was 5.4% (inactive). For the molecule `CCc1c(C)[nH]n(-c2nc(-c3ccccc3)cs2)c1=O`, the inhibition is -3.51% (inactive). As to `COCCCn1c(=N)c(C(=O)NCc2ccc3c(c2)OCO3)cc2c(=O)n3ccccc3nc21`, the inhibition is 4.69% (inactive). Take `Cc1ccccc1OCc1nc2ccccc2c(=O)n1NC(=O)c1ccco1`: the inhibition is 22.7% (inactive).

Consider `Cc1[nH][nH]c(=O)c1C(c1ccc([N+](=O)[O-])cc1)c1c(C)[nH][nH]c1=O`, for which the inhibition was -16.2% (inactive). With `C=CCNC(=S)N1CCC(C(=O)c2ccc(OC)cc2)CC1`, the inhibition was 8.35% (inactive). The result for `CCN(CC)c1ccc(/C=C2/C(=O)N(c3ccc([N+](=O)[O-])cc3)N=C2N2CCOCC2)cc1` reads -6.76% (inactive); that for `O=C(O)CC/C(=C\c1ccc(Cl)c([N+](=O)[O-])c1)c1nc2ccccc2s1`, 15.7% (inactive); that for `Cc1cc(O)c(C=Nc2cccc(Cl)c2)c(=O)o1`, 13.6% (inactive). For the molecule `Cc1ccc(N2CC(C(=O)NCCCn3ccnc3)CC2=O)cc1` (stereo unspecified), the inhibition was -4.35% (inactive).

For the molecule `O=C(/C=C/c1ccc(S(=O)(=O)N2CCOCC2)cc1)NCc1ccc(Cl)cc1`, the inhibition was -0.73% (inactive). With `CCS(=O)(=O)C(C)(CCl)C(=O)Nc1ccc(C(=O)OC)cc1` (stereo unspecified), the inhibition was 3.92% (inactive).

On to `CSc1ncccc1C(=O)OCC(=O)N(C)C`, for which the inhibition is 7.72% (inactive). On to `CCOC(=O)c1csc(NC(=O)c2ccc(OC)c(OC)c2)n1`, for which the inhibition was 1.77% (inactive). In the case of `COC1=C(Nc2ccccc2OC)C(=O)c2ccccc2C1=O`, the inhibition is 7.8% (inactive).

`O=C(CO/N=C/c1c(Cl)cccc1Cl)NNC(=O)c1cccc(Cl)c1`: the inhibition is 0.37% (inactive). Regarding `CCOc1ccc(-n2c(C)cc(/C=C3/C(=N)N4C(=NC3=O)SN=C4S(C)(=O)=O)c2C)cc1`, the inhibition is 21.4% (inactive).

On to `Cc1nc(NCc2ccccc2)sc1C(=O)Nc1ccccc1`, for which the inhibition is -1.78% (inactive). `CC(/C=N/NC(=O)CNc1n[nH]c(=O)[nH]c1=O)c1ccccc1` (stereo unspecified): the inhibition is 3.79% (inactive).

As for `Cc1ccc(NC(=O)NCc2ccc3c(c2)OCO3)cc1C`, the inhibition was 0.33% (inactive). Regarding `COc1cc(/C=C(\C#N)C(N)=O)ccc1OS(=O)(=O)c1ccc(C)cc1`, the inhibition is 12.9% (inactive). On to `CCOC(=O)C1ON2CCCCC2C1(O)C(F)(F)F` (stereo unspecified), for which the inhibition is 4.11% (inactive). Turning to `CCOc1cc(C(N)=O)cc(Br)c1OC`, the inhibition is -3.95% (inactive). Turning to `CCc1cc2c3c(c(=O)oc2cc1O)CCCC3`, the inhibition was 22.5% (inactive). With `Cc1cc(C(=O)N2CCC(C)CC2)on1`, the inhibition is 9.58% (inactive).

For `COC(=O)c1ccc(OS(=O)(=O)N(C)C)cc1`, the inhibition was -0.39% (inactive).

Regarding `CNC(=S)N/N=C/c1ccc(-c2ccc(Cl)c([N+](=O)[O-])c2)o1`, the inhibition is 3.04% (inactive).

As to `CCc1cc(=O)oc2c(CN3CCCC3)c(O)c(Cl)cc12`, the inhibition is 18.3% (inactive). `COc1ccc(-n2ncc(N(C)n3cccc3)c(Cl)c2=O)cc1`: the inhibition was 4.45% (inactive). In the case of `Fc1ccc(-c2nc3c(Cl)cc(C(F)(F)F)cn3c2Cl)cc1`, the inhibition was -1.92% (inactive). `O=[N+]([O-])c1cccc(S(=O)(=O)NCCc2cn3ccccc3n2)c1`: the inhibition was -0.31% (inactive).

`COC(=O)C(=Nc1ccccc1)/C(C(=O)C(=O)N(C)c1ccccc1)=C(\O)c1ccccc1`: the inhibition was 16.3% (inactive). On to `Cn1nc(C(C)(C)C)cc1NC(=O)Nc1ccc(F)cc1F`, for which the inhibition is 6.33% (inactive). The result for `O=C(CCN1CCN(C(=O)c2ccco2)CC1)Nc1ccc(F)cc1` reads 1.29% (inactive); that for `COc1cc(S(=O)(=O)NCc2cccnc2)c(OC)cc1Br`, -4.04% (inactive). In the case of `Cc1cc(C)c2[nH]c(=O)c(=O)[nH]c2c1`, the inhibition is 4.16% (inactive).

`O=c1oc2ccccc2nc1/C=C(O)/C=C\c1ccccc1`: the inhibition was 5.28% (inactive). Regarding `O=S(=O)(Nc1nc2ccccc2nc1Cl)c1ccc2c(c1)OCCO2`, the inhibition is 15.8% (inactive). On to `Cc1cc(NS(=O)(=O)c2ccc(NC(=O)CSc3nc4sc(C(=O)O)c(C)c4c(=O)[nH]3)cc2)no1`, for which the inhibition was 16.3% (inactive). As for `C=C(Br)Cn1c(CCC)nc2ccccc21`, the inhibition was -1.16% (inactive). As for `Cc1c(C(c2ccccc2O)c2c(C)n(C)n(-c3ccccc3)c2=O)c(=O)n(-c2ccccc2)n1C`, the inhibition was -0.33% (inactive). With `CC(C)c1ccccc1NC(=O)CNCCc1ccc(C(F)(F)F)cc1`, the inhibition was 4.1% (inactive). `COc1ccccc1-c1c(NC(=O)c2ccco2)n(C)c2ccccc2c1=O`: the inhibition was 5.76% (inactive). For `COc1ccccc1C(=O)Nn1c(-c2cccs2)nc2ccccc2c1=O`, the inhibition is 10.4% (inactive).

In the case of `Oc1[nH]c2ccc(Br)cc2c1N=Nc1ccc(C(F)(F)F)cn1`, the inhibition was 4.3% (inactive). Regarding `COc1cc(/C=C/C(=O)O)cc(S(=O)(=O)Nc2ccc(F)cc2)c1OC`, the inhibition is 5.47% (inactive). For the molecule `CS(=O)(=O)NCc1ccc(C(=O)O)cc1`, the inhibition is 9.65% (inactive). On to `Cn1c(=O)n(-c2cccc(Cl)c2)c(=O)n1C`, for which the inhibition was 4.63% (inactive). Regarding `CCCCCCn1c(N2CCC(C(N)=O)CC2)nc2c1c(=O)[nH]c(=O)n2C`, the inhibition was -0.78% (inactive).

`CCOC(=O)c1ccc(Nc2nnc(C)c3ccccc23)cc1`: the inhibition is 6.41% (inactive). For `O=C(NCCCc1ccccc1)c1cc([N+](=O)[O-])ccc1Cl`, the inhibition was 3.08% (inactive). In the case of `N#CCCN1CCN(C(=S)c2ccc(-c3ccc(Cl)c(Cl)c3)o2)CC1`, the inhibition is 7.98% (inactive). As for `Cc1[nH]c2ccccc2c1/C=N/NC(=O)CNC(=O)c1cccs1`, the inhibition is 0.9% (inactive). `Fc1ccc(NC(=S)NC23CN4CN(CN(C4)C2)C3)cc1`: the inhibition was 6.25% (inactive). Take `CC1CCc2cccc3c2N1c1cc(C#N)c(C#N)cc1O3` (stereo unspecified): the inhibition is -3.31% (inactive). As for `Cc1cc(=O)oc2c(N)c(O)ccc12`, the inhibition is 8.69% (inactive). In the case of `CN1CCN(C(=O)CCNC(=O)Cn2ccc3ccccc3c2=O)CC1`, the inhibition was 2.23% (inactive). Take `COc1ccc(-n2c(NC(=O)c3ccc(Br)o3)c(C#N)c3nc4ccccc4nc32)cc1`: the inhibition was 1.59% (inactive). The result for `CC(=O)NC1CCN(CC(=O)Nc2cccc([N+](=O)[O-])c2)CC1` reads 1.46% (inactive); that for `COC(=O)CCC(=O)N1CCOCCOCCOCC1`, 3.89% (inactive); that for `O=C(NCC(c1cccs1)N1CCOCC1)c1ccc(Cl)s1` (stereo unspecified), 7.44% (inactive).

Take `O=C(Nc1ccccc1Cl)c1ccc2c(c1)N(Cc1ccc(F)cc1)C(=O)CS2=O` (stereo unspecified): the inhibition is 3.24% (inactive). In the case of `CCOC(=O)CNNC(=O)Nc1ccc(Cl)c(Cl)c1`, the inhibition was -5.41% (inactive). The figure for `CCCn1c(OC)nc2c1c(=O)n(C)c(=O)n2C` is 1.88% (inactive).

As to `CC1(C)CC(=O)C2=C(C1)c1c(ccc3ccccc13)NC2c1ccco1` (stereo unspecified), the inhibition is 0.07% (inactive). Take `Cc1noc(NS(=O)(=O)c2ccc(NC(=O)CSc3n[nH]c(-c4ccccc4)n3)cc2)c1C`: the inhibition was 19.9% (inactive). The figure for `CCOC(=O)C1CCCN(C(=O)c2cc(-c3ccc(F)cc3)nc3ccccc23)C1` (stereo unspecified) is 0.66% (inactive); for `COc1ccc(/C=C2/S/C(=N/S(=O)(=O)Cc3ccccc3)NC2=O)cc1OC` it is 12.7% (inactive). For `CCOc1ccc(C(=O)NC2CCN(C(=S)NCc3ccco3)CC2)cc1`, the inhibition was 11.3% (inactive). Regarding `C/C(CC(=O)Nc1ccccc1C)=N\NC(=O)Cc1csc(N)n1`, the inhibition was 5.41% (inactive). `Clc1ccc(CN2C3=NCCN3c3ccccc32)cc1`: the inhibition was 7.94% (inactive).

On to `Cn1c(C(=O)NC2CCCCC2)cc2c(=O)n(C)c3ccccc3c21`, for which the inhibition is -0.49% (inactive). As for `CCCCc1nc(NCCN)c(C#N)c2c1CSC(C)(C)C2`, the inhibition is 2.56% (inactive).
